Bioassay records as filed in PubChem.
HCMV antiviral: qHTS Assay for inhibitors of the human cytomegalovirus (HCMV); AID 1259415, 2018; 4.5% of 410,000 active; HFF cells, HCMV-luciferase reporter, 72 h; active compounds read low; activity change, negative = inhibition, % at 57.5 µM; in the data active = activity change below about -60%; inconclusive = no clear call, values can overlap the other calls; inactive = above about -39%
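Compounds were evaluated in HFFs infected with an HCMV luciferase reporter virus (MOI 1 PFU/cell). Luciferase in lysates collected 72 h post infection served as the replication measure.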
VACV mCherry inh: qHTS for Stage-Specific Inhibitors of Vaccinia Orthopoxvirus: mCherry Reporter Primary qHTS | Vaccinia virus mCherry reporter infection, fluorescence | Potency, µM (top dose mostly 36.5 µM), most hits filed as inhibitors | 0.63% of 310,000 active | AID 720579, 2013; calls by dose curve; tested in A549 cells; also: nearly all actives have a fitted effect of over 35% in size
Vaccinia Venus: qHTS for Stage-Specific Inhibitors of Vaccinia Orthopoxvirus: Venus Reporter Primary qHTS | Vaccinia virus Venus reporter expression, fluorescence | Potency, µM (top dose mostly 36.5 µM), usual class: inhibitors | 0.46% of 330,000 active | AID 720580, 2013; calls by dose curve; tested in A549 cells; also: nearly all actives have a fitted effect of over 30% in size
HCV inh: qHTS Assay for Inhibitors of Hepatitis C Virus (HCV). Potency, µM (series often up to 41.8 µM), most hits filed as inhibitors. AID 651820, 2012. 3.4% of 340,000 active. Huh7.5.1 HCVcc-Cre infection, luciferase reporter, 44 h; active = well fitted inhibition curve with a large enough effect; inconclusive = small, poorly fitted or top-dose-only effect, or another doubt; inactive = no such curve, though single readings can be large or run the other way
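Infectious HCVcc-Cre (~0.5 moi) was added to cells just after compound, with cells seeded 4 h earlier at 1,000 per well. Luciferase activity after 44 h culture reported infection; substrate was incubated 15 min at room temperature before reading.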
FMDV antiviral: High Throughput Screening for Foot and Mouth Disease Virus Antivirals | FMDV antiviral cell-based qHTS | Potency, µM (titrated, usually from 57.9 µM), most hits filed as inhibitors | 1.2% of 410,000 active; calls by dose curve; tested in HEK293T cells; also: read-out not given here; nearly all actives have a fitted effect of over 45% in size
Each line names hits and unclear results; the compound was inactive in the other large screens. Only some compounds are listed: those with a hit (about 7.3% of all), similar ones and a draw of the others.

O=C(C[n+]1cccc2cc(Cl)ccc21)c1ccc(Br)cc1	none (no result: HCMV antiviral, HCV inh, FMDV antiviral)
Cc1ccc(OCC(=O)Nc2cccc(S(=O)(=O)N3CCCC3)c2)cc1C	none (no result: HCV inh)
CCCN1CCN(CCNC(=O)Nc2ccc(OC)cc2OC)CC1	none (no result: HCV inh)
Cc1ccc(C)c(CN2CCC(CNC(=O)C(CC(C)C)N3Cc4ccccc4C3=O)CC2)c1 (stereo unspecified)	none (no result: HCV inh)
COc1c(-c2ccc(O)c(O)c2)oc2cc(O)cc(O)c2c1=O	none
c1ccc(CN(CC2=NCCN2)c2ccccc2)cc1	HCMV antiviral inconclusive
COc1ccc(OC)c(-n2c(CN3CCC(C(N)=O)CC3)nc3ccccc3c2=O)c1	none (no result: VACV mCherry inh, Vaccinia Venus)
COc1cccc(OCCN2CCN(c3ncnc4c3cnn4-c3ccccc3)CC2)c1	HCV inh 7.08µM, FMDV antiviral inconclusive (no result: VACV mCherry inh, Vaccinia Venus)
Cc1ccc(CNc2ccc(-c3nc(C(C)C)no3)cc2[N+](=O)[O-])cc1	none (no result: HCV inh)
COc1cccc(CN(C)C(=O)c2cccc(S(=O)(=O)N3CCN(Cc4ccccc4)CC3)c2)c1OC	HCMV antiviral -73.5, HCV inh 7.94µM, FMDV antiviral inconclusive
C/C(=C\c1ccc(N(C)C)cc1)[N+](=O)[O-]	HCMV antiviral -101.6, HCV inh inconclusive, FMDV antiviral 14.1µM (no result: VACV mCherry inh, Vaccinia Venus)
Nc1ccccc1NC(=O)OCc1ccccc1	none (no result: VACV mCherry inh, Vaccinia Venus, HCV inh, FMDV antiviral)
NC(=O)c1sc2nc3c(c(-c4ccc(Cl)cc4)c2c1N)CCCC3	HCMV antiviral -61.2, VACV mCherry inh inconclusive, Vaccinia Venus inconclusive, HCV inh inconclusive
CC(=O)Nc1ccc(C2Nc3c(C)cc(C)cc3-c3cc(C)nn32)cc1 (stereo unspecified)	FMDV antiviral inconclusive (no result: HCV inh)
C[C@H]1Cn2cnc(C(=O)N3CCN(c4ccccc4)CC3)c2C(=O)N1	none (no result: VACV mCherry inh, Vaccinia Venus, HCV inh, FMDV antiviral)
CCCCc1c(-c2cccc(OC)c2)ncn1CCc1ccccc1OC	HCMV antiviral inconclusive, Vaccinia Venus inconclusive, FMDV antiviral 25µM (no result: HCV inh)
COc1ccc(CNC(=O)c2cc3c(=O)oc4ccc(C)cc4c3s2)c(OC)c1	none (no result: HCV inh)
O=C1NC(=Nc2ccccc2)/C(=C/c2ccco2)S1	HCV inh 11µM (no result: VACV mCherry inh, Vaccinia Venus)
CCCCOc1ccccc1C1CC(=O)Nc2ccc3ccccc3c21 (stereo unspecified)	HCMV antiviral -91.6 (no result: HCV inh)
CCc1ccccc1NC(=O)c1cn(C)c(=O)c2ccccc12	none (no result: HCV inh)
CC1(C)CCC(=O)N2CC[C@H]3C[C@H](OC(=O)Nc4ccc(Br)cc4)C[C@@H]1[C@H]32	HCMV antiviral -101, Vaccinia Venus inconclusive
COc1cccc(NS(=O)(=O)c2cc(-c3cnc(C4CC4)o3)ccc2C)c1	HCMV antiviral -89, VACV mCherry inh inconclusive, Vaccinia Venus inconclusive (no result: HCV inh)
CCOc1ccc(OCC)c(Nc2cc(C)nc3nc(-c4ccco4)nn23)c1	none (no result: HCV inh)
O=C(Nc1ccc2nc(SCC(=O)N3CCOCC3)sc2c1)c1ccccc1Cl	HCMV antiviral -83, FMDV antiviral inconclusive (no result: HCV inh)
COc1cccc(CNC(=O)c2c(OC)cc(=O)n3c2CCN(C(=O)c2ccc(C)cc2C)CC3)c1	none (no result: HCMV antiviral, HCV inh)
CC1(C)CC[C@]2(C(=O)O)CC[C@@]3(C)C(=CCC4[C@@]5(C)CCC(O)C(C)(C)C5CC[C@@]43C)C2C1 (stereo partly specified)	none (no result: HCMV antiviral, HCV inh)
COc1cc(/C=N/NC(=O)c2nnn(-c3nonc3N)c2C)ccc1OCc1ccc(Cl)cc1	HCMV antiviral -61, Vaccinia Venus inconclusive (no result: HCV inh)
CCOC(=O)/C=C/COc1ccccc1[N+](=O)[O-]	HCMV antiviral -63.1
CN(C)c1ccc(/C=C/c2cc3ccccc3c[n+]2C)cc1	none (no result: HCMV antiviral, HCV inh, FMDV antiviral)
COc1ccccc1CCn1cnc(-c2ccc(OC)c(OC)c2)c1C(C)C	HCMV antiviral -109, FMDV antiviral inconclusive (no result: HCV inh)
CC(C)(C)N(Cc1ccc2c(c1)OCO2)C(=O)/C=C\S(=O)c1ccccc1 (stereo unspecified)	VACV mCherry inh 8.9µM, Vaccinia Venus 14µM, HCV inh 11µM
CCOC(=O)c1c(-c2ccc(OC)cc2)csc1NC(=O)CSc1ncnc2sccc12	HCMV antiviral -71.0, HCV inh inconclusive, FMDV antiviral inconclusive (no result: VACV mCherry inh, Vaccinia Venus)
COc1ccc(-c2nn(-c3ccccc3)cc2C(=O)OCC(=O)c2ccc(C)c([N+](=O)[O-])c2)cc1	HCMV antiviral inconclusive, HCV inh 7.1µM, FMDV antiviral inconclusive
Cc1cc(=O)n(Cc2cccc(Cl)c2)c2c1c(C)nn2C	none (no result: HCV inh)
CCN(c1ccc(OC)cc1)S(=O)(=O)c1ccc(-c2ccc(=O)[nH]n2)o1	HCMV antiviral -63.5 (no result: VACV mCherry inh, Vaccinia Venus)
COCCNC(=O)CSc1cn(CC(=O)N2CCCCCC2)c2ccccc12	none (no result: HCV inh)
Cc1ccc(NC(=O)COC(=O)c2ccccc2F)cc1S(=O)(=O)N1CCCCC1	none
O=C(Nc1ccc2nc(SCC(=O)N3CCOCC3)sc2c1)c1ccc(Br)cc1	FMDV antiviral inconclusive (no result: HCV inh)
CCn1nc(C(=O)NCC(c2cccs2)N2CCOCC2)c2ccccc2c1=O (stereo unspecified)	none
COc1ccccc1N1CCN(CCS(=O)(=O)c2cc(Cl)ccc2Cl)CC1	VACV mCherry inh 8.91µM, Vaccinia Venus inconclusive (no result: HCV inh)
COc1c(OC(C)=O)ccc(/C=C/c2ccc3cccc(OCc4ccccc4)c3n2)c1[N+](=O)[O-]	Vaccinia Venus inconclusive, HCV inh 7.08µM
CCOC(=O)c1c(NC(=O)C2=C(C)NC(=S)NC2c2ccc(C)cc2)sc(C)c1C (stereo unspecified)	HCV inh 10µM
Cc1ccc(N(Cc2cc(=O)[nH]c3ccccc23)C(=O)CCl)c(C)c1	HCMV antiviral -97, VACV mCherry inh inconclusive, Vaccinia Venus inconclusive, HCV inh inconclusive, FMDV antiviral 35µM
CN(C)c1ccc(-c2nn3c(-c4cccnc4)nnc3s2)cc1	none (no result: HCMV antiviral, VACV mCherry inh, Vaccinia Venus)
CCOc1ccc(CCNC(=O)Cn2nc(C)c3c(C)n(-c4ccccc4)nc3c2=O)cc1OCC	HCV inh inconclusive, FMDV antiviral inconclusive
COc1ccc(C(=O)c2c(-c3cccc(C)c3)oc3ccc(N4CCOCC4)cc23)cn1	HCMV antiviral -72.7, HCV inh inconclusive
COc1ccc2[nH]c3nc(SCc4nnc(-c5ccccc5)o4)nnc3c2c1	HCMV antiviral -94.3, HCV inh inconclusive (no result: VACV mCherry inh, Vaccinia Venus)
CCOC(=O)c1cc(NC(=O)c2ccc(C)cc2)c(=O)n2c1oc1ccccc12	none (no result: HCV inh)
O=[N+]([O-])/C(C(=C(Cl)Cl)N1CCOCC1)=C1\NCCO1	VACV mCherry inh 16µM, Vaccinia Venus 10µM
COc1ccc(OCC(=O)Nc2ncc3c(n2)CC(C)(C)CC3=O)cc1	none (no result: VACV mCherry inh, Vaccinia Venus)
